S1P4 ag = activates the human S1P4 receptor. O95977. S1P4-expressing cell line, agonist reporter assay. activation, % at 4.98 µM. 0.35% of 220,000 active; in the data active = activation above about 11%;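 also: 0% = DMSO vehicle and 100% = reference agonist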
S1P3 antagonist = S1P3 (human) receptor antagonism; 0.27% of 170,000 active; CHO S1P3 NFAT-BLA reporter, FRET fluorescence, antagonist mode; Q99500; inhibition, % at 4.98 µM;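 active = inhibition above the plate cutoff, the mean inhibition of test wells on that plate plus 3 SD, cut at about 28% in these data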;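 also: cells challenged with S1P at its EC80 of 0.8 µM; blue over green emission ratio from cleaved BLA substrate after 4 h stimulation; 0% = S1P-stimulated wells and 100% = unstimulated DMSO-only wells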
Target sequence (Q99500 whole entry, looked up): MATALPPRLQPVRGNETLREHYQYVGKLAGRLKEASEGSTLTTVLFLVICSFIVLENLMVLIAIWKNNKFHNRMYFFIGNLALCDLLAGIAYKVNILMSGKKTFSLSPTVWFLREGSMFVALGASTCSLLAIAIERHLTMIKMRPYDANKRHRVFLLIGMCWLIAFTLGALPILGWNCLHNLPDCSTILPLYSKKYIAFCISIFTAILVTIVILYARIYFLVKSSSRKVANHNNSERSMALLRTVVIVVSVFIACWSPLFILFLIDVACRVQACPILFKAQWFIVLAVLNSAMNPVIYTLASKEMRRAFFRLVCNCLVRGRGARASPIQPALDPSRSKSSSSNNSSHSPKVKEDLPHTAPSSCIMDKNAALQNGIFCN
KCC2 mod = modulators of human KCC2 chloride dependent transport; Q9H2X9; B-score of Tl+ flux slope (higher = more flux/activation; lower = inhibition) at 10 µM; 2.2% of 190,000 active; KCC2 cells, thallium flux FluoZin-2 fluorescence;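 active = thallium flux slope and its plate-corrected score both differing from the plate sample mean at a set confidence after two filtering rounds, in either direction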;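 also: slope of fluorescence scaled to starting intensity during 10 to 20 s after thallium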
ROMK primary = human ROMK K+ channel modulation, primary screen; B-score at 10 µM; P48048; AID 1918; 2% of 130,000 active; Tet-inducible ROMK, thallium flux fluorescence; actives lie on both sides;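 active = signal ratio slope over the read window, or its plate-corrected B-score, at least 3 SD from the plate mean, either direction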;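 also: B-score of the F/F0 ratio slope over 7 to 12 s after thallium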
RAM inhibit = inhibitors of the yeast RAM network. S. cerevisiae dse1pr::URA3 reporter, 5-FOA growth OD615, 2 d; analog-sensitive cbk1-as2 kinase mutant strain. inhibition, % at 50 µM. 1.8% of 190,000 active;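 active = inhibition above a set limit, 3 SD over mean compound inhibition, cut at about 8.4% in these data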;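 also: 0% = DMSO-only wells with no growth and 100% = 10 µM 1-NA-PP1 full growth; inhibition rescues growth on 5-FOA so higher OD means more RAM inhibition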
S1P4 antag = blocks the human S1P4 receptor; inhibition, % at 4.98 µM; 0.26% of 220,000 active; S1P4-expressing cells, antagonist mode, reporter read-out; O95977; in the data active = inhibition above about 29%;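 also: 0% = wells stimulated with agonist and 100% = vehicle wells without agonist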
* marks the source's active call; other numbers are inactive results. Only some compounds are listed: those with a hit (about 5.1% of all), similar ones and a draw of the others.

For CC(C)CC(=O)Nc1ccc(C(=O)NNC(=S)NC(=O)C2CCCCC2)cc1 the results were S1P4 ag -0.1, RAM inhibit 8.4* and S1P4 antag -13.3.
Screening CC1=NN(c2nc3ccccc3[nH]2)C(=O)/C1=C/N(C)C returned S1P4 ag 0.6, S1P3 antagonist -8.2, KCC2 mod 0.611, ROMK primary -0.113, RAM inhibit -0.1 and S1P4 antag -3.5.
CCOC(=O)CC(NC(=O)Cn1nnc(-c2ccccc2F)n1)c1ccc(OC)cc1 (centres undefined) was read as S1P4 ag -0.3, S1P3 antagonist -9.5, KCC2 mod -2.52, ROMK primary 1.36, RAM inhibit 9.7* and S1P4 antag 12.6.
CCc1nnc(NC(=O)c2ccc(-c3ccc([N+](=O)[O-])cc3Cl)o2)s1 was read as S1P4 ag -0.3, S1P3 antagonist 1.8, KCC2 mod -0.11, RAM inhibit -0.4 and S1P4 antag -6.8.
For COc1ccc(S(=O)(=O)N2CCCC2C(=O)Nc2ccc(O)cc2)cc1 (centres undefined) the results were S1P4 ag 0.4, S1P3 antagonist -22.2, KCC2 mod -0.141, RAM inhibit 1.2 and S1P4 antag -3.2.
For O=C(CSc1nnc(COc2ccccc2)n1Cc1ccco1)c1ccc(F)cc1 the results were S1P4 ag 0.5, S1P3 antagonist 21.3, KCC2 mod -2.48, RAM inhibit 3.5 and S1P4 antag 8.9.
O=C(O)c1ccc(N/N=C/c2ccc(-c3cc(Cl)ccc3Cl)o2)cc1 was read as S1P4 ag 4.2, S1P3 antagonist -6.8, KCC2 mod -0.781, ROMK primary 0.916 and S1P4 antag 19.8.
Screening COc1cc(NC(=O)COC(=O)/C=C/c2ccccc2Cl)cc(OC)c1 returned S1P4 ag -1.4, S1P3 antagonist -14.9, KCC2 mod -1.32, ROMK primary 0.409, RAM inhibit 10.0* and S1P4 antag -5.7.
For O=C(NCc1ccc2c(c1)OCO2)c1ccc(CSCc2ccccc2Cl)o1 the results were S1P4 ag -2.1, S1P3 antagonist 4.4, KCC2 mod -0.592, RAM inhibit 10.7* and S1P4 antag -4.0.
CCCCN(C(=O)Cn1nnc2ccccc21)C(C(=O)NCCOC)c1cccs1 (centres undefined) was read as S1P4 ag 2.2, KCC2 mod -0.0438, ROMK primary 0.838, RAM inhibit 0.8 and S1P4 antag -15.7.
`O=C(C1=NN[C@@H]2C(=O)N(Cc3ccccc3)C(=O)[C@H]12)c1ccc([N+](=O)[O-])cc1` gave S1P4 ag 1.4, S1P3 antagonist -1.0, KCC2 mod -1.21, ROMK primary 1.02 and S1P4 antag -1.5.
Screening O=C(COc1ccc([N+](=O)[O-])cc1)N(Cc1ccccc1)Cc1ccccc1 returned S1P4 ag -0.9, S1P3 antagonist 4.7, KCC2 mod 0.0125, ROMK primary -1.23, RAM inhibit 11.0* and S1P4 antag -3.2.
For CCCc1cc(=O)[nH]c(SCCCCN2C(=O)c3ccccc3C2=O)n1 the results were S1P4 ag 0.4, S1P3 antagonist -19.1, KCC2 mod -1, ROMK primary 0.269, RAM inhibit 4.3 and S1P4 antag -13.5.
For O=C(O)CCSc1nnc(SCC(=O)NCC(F)(F)F)s1 the results were S1P4 ag -0.6, S1P3 antagonist -14.8, KCC2 mod -0.0533, ROMK primary 0.0372, RAM inhibit 2.5 and S1P4 antag -19.6.
For O=C(OCc1ccc(C(=O)c2ccccc2)cc1)c1cccc(-c2nnc(-c3ccccc3)o2)c1 the results were S1P4 ag -1.9, KCC2 mod 0.395, RAM inhibit 5.2 and S1P4 antag -4.1.
CO/N=C/NC(=O)C1=NOC(CNc2ncc(C(F)(F)F)cc2Cl)C1 (centres undefined) was read as S1P4 ag -0.8, KCC2 mod 0.0578, ROMK primary 0.00682, RAM inhibit 0.9 and S1P4 antag 13.3.
`O/N=C/c1ccn(-c2ccc(Br)cc2)c1` gave S1P4 ag -0.3, S1P3 antagonist 0.9, KCC2 mod 0.749, ROMK primary 0.0563, RAM inhibit 0.4 and S1P4 antag 5.6.
Screening Cc1cc(C)cc(OCC(=O)Nc2ccc3c(c2)OCO3)c1 returned S1P4 ag 0.1, S1P3 antagonist -6.2, KCC2 mod -0.00495, ROMK primary 0.163, RAM inhibit 4.7 and S1P4 antag -4.2.
Screening COc1ccc(NC(=O)Cc2ccc(-c3ccccc3)cc2)cn1 returned S1P4 ag 1.0, S1P3 antagonist 6.2, KCC2 mod -0.483, ROMK primary 1.89, RAM inhibit 2.5 and S1P4 antag -7.4.
`O=C(Nc1ccc(Oc2cccc3ccccc23)cc1)c1ccco1` gave S1P4 ag 0.4, KCC2 mod -1.63, RAM inhibit 9.2* and S1P4 antag 1.4.
For Cc1ccc(CSCC(=O)NCc2ccc(F)cc2)cc1 the results were S1P4 ag -0.1, S1P3 antagonist 1.4, KCC2 mod -1.88, ROMK primary -0.237, RAM inhibit 0.9 and S1P4 antag 4.2.
`COc1ccc(Cn2c(-c3ccc(C)cc3)nc3c(c(=O)c4ccccc4n3C)c2=O)cc1` gave S1P4 ag -3.0, S1P3 antagonist -8.4, KCC2 mod 0.862, ROMK primary 0.193, RAM inhibit 9.9* and S1P4 antag -21.1.
O=C(Nc1nc(-c2ccccn2)cs1)c1ccc(Br)s1 was read as S1P4 ag -0.2, KCC2 mod 38.9*, RAM inhibit -1.6 and S1P4 antag -3.7.
For CCc1nnc(NS(=O)(=O)c2ccc(N=CC3=C(O)CC(C)(C)CC3=O)cc2)s1 the results were S1P4 ag -0.4, S1P3 antagonist 3.0, KCC2 mod 2.5, ROMK primary 2.06, RAM inhibit 3.8 and S1P4 antag 1.9.
O=C(NCc1ccccc1)C1=C[C@H](c2csc3ccccc23)C[C@H](OCCCCO)O1 was read as S1P4 ag -0.6, S1P3 antagonist -13.9, KCC2 mod 0.234, RAM inhibit 10.8* and S1P4 antag 13.9.
Screening Cc1ccccc1NC(=O)OCc1cccnc1Sc1ccc(Cl)cc1 returned S1P4 ag -0.1, KCC2 mod 1, RAM inhibit 9.9* and S1P4 antag 8.6.
Screening COc1cccc(/C=C2\N=C(SC)SC2=O)c1OC returned S1P4 ag 2.8, S1P3 antagonist -14.6, KCC2 mod -0.14, RAM inhibit 9.6* and S1P4 antag -36.6.
Screening CCCN(CCC)S(=O)(=O)c1ccc(C(=O)Nc2nnc(-c3cccc(OC)c3)o2)cc1 returned S1P4 ag 1.4, S1P3 antagonist 17.1, KCC2 mod 14.8*, ROMK primary 0.0406, RAM inhibit 1.7 and S1P4 antag -12.7.
Screening C=CS(=O)(=O)c1sc(Cl)c(N2CCOCC2)c1[N+](=O)[O-] returned S1P4 ag 3.5, S1P3 antagonist -1.6, KCC2 mod -3.64*, ROMK primary -8.57*, RAM inhibit -1.4 and S1P4 antag 13.8.

Bioassay records: PubChem BioAssay, several laboratories
